# Results from patent US20140271602, “NUCLEOTIDE-SPECIFIC RECOGNITION SEQUENCES FOR DESIGNER TAL EFFECTORS” (THE BROAD INSTITUTE INC., published 2014).
# Target: T1, TALE2-NN (CACNA1C site 2 activator) (Xanthomonas (engineered), UniProt P14727 SEQ:1-983)
# T1 chain: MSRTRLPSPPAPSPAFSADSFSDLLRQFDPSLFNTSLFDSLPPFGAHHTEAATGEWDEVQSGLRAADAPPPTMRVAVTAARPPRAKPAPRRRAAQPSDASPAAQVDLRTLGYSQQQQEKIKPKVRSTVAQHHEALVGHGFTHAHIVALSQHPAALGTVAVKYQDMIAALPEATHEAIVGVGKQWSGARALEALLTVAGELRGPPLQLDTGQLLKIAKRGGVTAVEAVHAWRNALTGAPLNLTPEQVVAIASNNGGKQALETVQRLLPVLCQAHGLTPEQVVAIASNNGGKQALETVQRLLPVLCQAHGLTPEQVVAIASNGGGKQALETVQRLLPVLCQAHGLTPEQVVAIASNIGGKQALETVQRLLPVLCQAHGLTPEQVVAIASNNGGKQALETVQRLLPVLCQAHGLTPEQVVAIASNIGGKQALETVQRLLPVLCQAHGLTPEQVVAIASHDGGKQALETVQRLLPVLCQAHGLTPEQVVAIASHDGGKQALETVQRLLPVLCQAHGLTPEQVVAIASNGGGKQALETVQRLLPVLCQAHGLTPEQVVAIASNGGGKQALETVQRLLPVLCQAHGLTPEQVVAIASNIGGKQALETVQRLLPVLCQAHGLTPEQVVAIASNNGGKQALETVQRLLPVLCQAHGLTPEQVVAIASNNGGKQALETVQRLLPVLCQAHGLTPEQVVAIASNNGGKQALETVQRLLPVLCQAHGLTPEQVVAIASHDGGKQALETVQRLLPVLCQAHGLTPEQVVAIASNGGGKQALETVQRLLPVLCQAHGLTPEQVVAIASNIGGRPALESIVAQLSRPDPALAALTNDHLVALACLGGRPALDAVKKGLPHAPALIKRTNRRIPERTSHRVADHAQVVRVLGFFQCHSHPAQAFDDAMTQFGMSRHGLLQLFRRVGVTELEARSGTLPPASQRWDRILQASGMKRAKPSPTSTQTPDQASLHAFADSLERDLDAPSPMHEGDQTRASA
# Experiment: cell_activity; luciferase reporter
# Conditions: tags: VP64, 2A-GFP; dsDNA, one strand shown
# Experimental: TALEs using NN, NK, NH, and HN as the G-targeting RVD were synthesized to target two distinct 18 bp target sites in the human CACNA1C locus. Changes in mRNA are measured using qRT-PCR as described previously. VP64, VP64 transcription activation domain. All results are collected from three independent experiments in HEK 293FT cells. Error bars indicate s.e.m.; n=3. FIG. 19(b) discloses SEQ ID NOS 63 and 62, respectively, in order of appearance.
# To determine whether NH and HN are suitable replacements for NN as the G-specific RVD, specificity and activity strength of NN, NK, NH, and HN were directly compared. Two 18 bp targets within the CACNA1C locus in the human genome were chosen and four TALEs for each target were constructed, using NN, NK, NH, or HN as the G-targeting RVD (FIG. 19a). […] For each CACNA1C target site, four luciferase reporters were constructed: wild type genomic target, and wild type target with 2, 4, or all guanines mutated into adenines (FIG. 19a, G-to-A reporters), and compared the activity of each TALE using these reporters (FIG. 19a). […] Thus, focus was placed on the RVDs NN, NK, and NH in subsequent experiments to assess their usefulness in modulating transcription at endogenous human genome targets.
row,Sequence,binding signal
1,TAATAGACCTTAGGGCTA,21.8 % reduction vs wild-type site
